From PubChem BioAssay AID623911 (Vanderbilt High Throughput Screening Facility, 2012)
Screen size: about 2,100 compounds; about 770 (37%) were called active.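 The calls were made as follows: active = by-eye trace score of 1 for enhancers or -1 for inhibitors, so actives lie on both sides (some results past the limit were not filed as active); inactive = score 0, or 3 fluorescent, or 4 baseline rise.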 This is one part of the list.

Molecular target: G protein-activated inward rectifier potassium channel 2 (Homo sapiens) + G protein-activated inward rectifier potassium channel 1 (Homo sapiens) (UniProt P48051+P48549)
Sequence (P48051 whole entry, looked up): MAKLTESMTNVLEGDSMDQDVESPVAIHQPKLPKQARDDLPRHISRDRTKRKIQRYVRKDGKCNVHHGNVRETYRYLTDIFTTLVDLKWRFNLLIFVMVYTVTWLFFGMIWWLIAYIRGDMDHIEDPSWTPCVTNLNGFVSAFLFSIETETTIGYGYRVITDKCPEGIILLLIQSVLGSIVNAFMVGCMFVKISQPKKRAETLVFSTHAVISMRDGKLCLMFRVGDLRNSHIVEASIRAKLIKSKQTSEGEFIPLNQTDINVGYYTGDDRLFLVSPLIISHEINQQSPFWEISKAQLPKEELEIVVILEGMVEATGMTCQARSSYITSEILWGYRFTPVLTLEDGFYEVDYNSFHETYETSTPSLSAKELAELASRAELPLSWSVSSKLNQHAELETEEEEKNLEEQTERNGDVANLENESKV
Sequence (P48549 whole entry, looked up): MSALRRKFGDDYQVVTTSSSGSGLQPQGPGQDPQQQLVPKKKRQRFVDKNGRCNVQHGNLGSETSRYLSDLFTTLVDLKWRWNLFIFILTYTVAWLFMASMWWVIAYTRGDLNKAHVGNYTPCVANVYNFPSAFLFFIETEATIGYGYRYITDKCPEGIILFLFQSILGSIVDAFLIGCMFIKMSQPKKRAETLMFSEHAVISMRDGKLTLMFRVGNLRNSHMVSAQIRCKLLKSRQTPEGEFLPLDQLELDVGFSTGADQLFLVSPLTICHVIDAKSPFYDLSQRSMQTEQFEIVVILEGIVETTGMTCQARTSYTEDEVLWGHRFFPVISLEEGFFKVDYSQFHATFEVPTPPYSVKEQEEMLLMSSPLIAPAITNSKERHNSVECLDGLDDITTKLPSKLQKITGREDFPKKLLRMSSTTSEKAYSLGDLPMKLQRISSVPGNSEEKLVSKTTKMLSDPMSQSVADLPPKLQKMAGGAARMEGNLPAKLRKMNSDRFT
Assay: GIRK1/2 thallium flux modulators, retest, confirmation, cell-based, HEK293 rmGlu8/hGIRK1/2, FluoZin-2 (AID 623911)
Settings: HEK293 rmGlu8/hGIRK1/2, thallium flux FluoZin-2; actives lie on both sides; glutamate co-added at its EC20 level

Manual score, inactive:
O=C(NC(=S)Nc1ccccn1)c1cc(-c2ccccc2)nc2ccccc12 0.5, O=C(CN1C(=O)/C(=C/c2ccccc2F)Oc2ccccc21)N1CCN(c2ccccn2)CC1 0, COc1ccc(-c2c3c(=O)n(C)c(=O)n(C)c3cn2-c2ccccc2)cc1 0, O/N=C/c1cc(Cl)ccc1OCc1cccc2ccccc12 0, NC1=NC2(CCCCC2)n2c(nc3ccccc32)N1 0, CCOc1ccccc1N1CCN(C(=S)NC(=O)C23CC4CC(CC(C4)C2)C3)CC1 0, CC(C)CC(NS(=O)(=O)c1ccc2c(c1)oc(=O)n2C)C(=O)NC1CCCc2ccccc21 (stereo not given) 0, Cc1ccc2c(CC(=O)NC3CCCc4ccccc43)coc2c1 (stereo not given) 0, COC(=O)c1ccccc1NC(=S)NC(NC(=O)c1ccco1)C(Cl)(Cl)Cl (stereo not given) 0, CCCc1cc(-c2n[nH]c(=S)n2C(C)c2ccccc2)cs1 (stereo not given) 0, C=CCn1c(-c2cccs2)nc2ccccc21 0, Cc1c(C#N)c2ncn(CC#N)c(=O)c2n1-c1ccccc1 0, CNC(=S)N/N=C(\C)c1ccc(C)c(C)c1 0, Cc1cc(C(=O)CSc2nnc(-c3ccncc3)n2-c2ccccc2)c(C)n1C 0, CC(C)OC(=O)CC12CN3CN(C1)CC(CC(=O)OC(C)C)(C3)C2=O 0, COc1ccc(CN2CCNC(=O)C2CC(=O)O)cc1OC (stereo not given) 0, O=C(CN1CCCCC1)Nc1cccc(Oc2ccccc2)c1 0, O=C(O)c1oc2ccccc2c1CSc1ccccn1 0, Cc1ccc(S(=O)(=O)N/N=C/c2ccc(OC3CSC3)cc2)cc1 0, CC(=O)c1ccc(N2CCCC2)c(F)c1 0, CC1=CC(C)(C)n2c(O)c(N=NC(N)=S)c3cccc1c32 0, CCOC(=O)C(C(=O)OCC)c1cc(Br)c2noc3c2c1C(=O)c1ccccc1-3 3, O=C1CS/C(=N\C(=O)N2c3ccccc3Sc3ccccc32)N1 0, CCOC(=O)C1CCN(C(=O)CN(c2ccc(Cl)c(C(F)(F)F)c2)S(C)(=O)=O)CC1 0, Cc1ccc(OCC(=O)N/N=C\c2ccc(-c3cccc(C(=O)O)c3)o2)c(C)c1 0, COc1ccc(-c2cc(C(F)(F)F)c3c(n2)sc2c(O)cc(=O)[nH]c23)c(OC)c1 -0.5, O=C(CSc1ccc(-c2ccco2)nn1)c1ccccc1 0, Cc1ccc(C(=O)c2ccc(N3CCOCC3)c(F)c2)cc1 0, CC1(C)Cc2nc(NCCN3CCOCC3)c(C#N)cc2CO1 0, Cc1cc2[nH]c(=O)c3ccccc3n2n1 0, O=c1c2cccnc2[nH]c(=S)n1CCCN1CCN(c2ccc(F)cc2)CC1 0, O=C(CSCC(=O)N1CCCCC1)Nc1nc(-c2ccc(Cl)s2)cs1 0, CCCCCNC(=O)c1ccc2c(=O)[nH]c3c(C(=O)NCC4CCCO4)sc(=S)n3c2c1 (stereo not given) 0, Cc1c(C(=O)O)sc2nc3n(c(=O)c12)CCC(C)CC3 (stereo not given) 0, CCOC(=O)c1c(NC(=S)NCCc2ccccc2)sc2c1CC(C(C)C)OC2 (stereo not given) 0, Cc1oncc1C(=S)Nc1ccccc1 0, Oc1c(Cl)cc(Cl)c2c1NCCC2 0, Nc1sccc1C(=O)c1ccccc1 0, Cc1ccc(Cn2c(SCC(=O)NCC3CCCO3)nc3c(sc4ccccc43)c2=O)cc1 (stereo not given) 0.5, CCOc1ccccc1C1CC(=O)NC(SCC)=C1C#N (stereo not given) 0, Cc1ccc(OC(=S)Nc2ccccc2)c(C)c1 0, CCOC(=O)c1oc2nc(C(C)C)c3c(c2c1N)CC(C)(C)OC3 0, CCN(CC)C(=O)COc1ccc2oc(C)c(C(=O)OC)c2c1 0, CCOC(=O)C1CCCN(C(=O)c2cc(-c3ccccc3)on2)C1 (stereo not given) 0, CS(=O)(=O)N(CCc1ccccc1)CC(=O)NCc1ccc2c(c1)OCO2 0, Cc1ccc(C)c(-n2nnnc2SCC(=O)Nc2cccc(-c3nnc4n3CCCCC4)c2)c1 3, CC(C)CCn1c(S(=O)(=O)O)nc2ccccc21 0, CC1CN(C2CC(C)(C)NC(C)(C)C2)CCC1=O (stereo not given) 0, NC(=O)c1noc(C(=O)N(CC(=O)NC2CCCC2)Cc2ccc3c(c2)OCO3)c1N 0, O=C1/C(=C\c2ccccn2)SC(=S)N1Nc1ncc(C(F)(F)F)cc1Cl 0, N#CC1(Cc2ccc([N+](=O)[O-])cc2)c2ccccc2C=CN1C(=O)c1ccccc1 (stereo not given) 0, O=c1[nH]c(SCc2ccccc2Cl)nc2c1CCCC2 0, CC(C)C(=O)Nc1nnn(C)n1 0, O=C(Cc1ccccc1)NC(=S)Nc1cccc(C(F)(F)F)c1 0, Cc1[nH]c2ccccc2c1CN1CCc2ccccc2C1 0, O=C(OCCN1C(=O)c2cccc3c(N4CCOCC4)ccc(c23)C1=O)c1cccc(Cl)c1 3, CCc1nc(SCC(=O)Nc2nnc(CC)s2)c2c(C)c(C)sc2n1 0, O=C(CCN1C(=O)COc2ccccc21)NCCCN1CCc2ccccc2C1 0, Cc1cc(C(=O)N2CCN(CCc3ccccc3)CC2)no1 0, Cc1nnc2n(C3CCCCC3)c(=O)c3c4c(sc3n12)COC(C)(C)C4 0, CC1CCN(c2ccc(NC(=S)NC(=O)c3ccco3)cc2)CC1 0, S=C(N/N=C/c1ccccc1Cl)Nc1ccccc1 0.5, Cc1c(C(=O)O)c(=S)sn1CCOc1ccccc1 0, CCOc1ccc(N2C(=O)/C(=C/c3cc(OC)c(OC)c(OC)c3)N(CC(=O)OC)C2=S)cc1 0, CC(=O)Nc1nnc(C)s1 0, CCCCC(=O)N1CCCC(c2nc3c(nnn3Cc3cc(C)ccc3C)c(=O)[nH]2)C1 (stereo not given) 0

Manual score, active:
O=C(Nc1nnc(-c2ccco2)o1)c1ccc2ccccc2c1 1, CCOC(=O)CSc1nc2c(sc3ccccc32)c(=O)n1CCCN1CCOCC1 -1, O=C(Nc1cccs1)Nc1c(F)c(F)c(F)c(F)c1F 1, CC(C)CN1C(=O)/C(=C/c2cccs2)NC1=S 1, O=C(CC(=O)c1ccccc1O)c1cccc(F)c1 1, Cc1ccccc1OCC(=O)NNC(=S)NC(=O)c1ccco1 1, Fc1cccc(C2NN=C(c3ccccc3)S2)c1 (stereo not given) 1, O=C1c2ccsc2SCCN1Cc1c(Cl)cccc1Cl -1, C/C(=N\NC(=O)c1cccc(F)c1)c1ccc(Br)s1 1, Cc1ccc2nc(-c3ccc(O)cc3)c(Nc3ccc4c(c3)OCCO4)n2c1 -1, CCCCOC(=O)c1ccc(NC(=S)NC(=O)c2c(Cl)cnn2CC)cc1 1, O=C(NNS(=O)(=O)c1cc(Cl)cc(Cl)c1)c1sccc1-n1cccc1 1, O=C(COc1ccc2ccccc2c1CN1CCOCC1)N1CCc2ccccc21 -1, CCCCc1cc(=O)oc2cc(C)cc(O)c12 -1, CCCCn1c(CN(Cc2ccccc2)Cc2ccccc2)nc2c1c(=O)n(C)c(=O)n2C -1, CCCSc1nnc(Nc2ccccc2C)s1 1, CCc1cc(C(=O)NNC(=S)Nc2cc(C)ccc2C)cs1 1, Cc1ccc(-c2csc3ncnc(N4CCN(C(=O)c5ccccc5)CC4)c23)cc1 -1, Cc1ccc(NC(=S)Nc2ccc(Cl)c(Cl)c2)c(OC(F)F)c1 1, Cc1ccccc1NC(=S)c1nc2ccccc2[nH]1 1, COc1ccc(/C=N\NC(=S)SCN2C(=O)C3CCC(C)(C2=O)C3(C)C)cc1 (stereo not given) 1, CCOC(=O)Cc1csc(NC(=S)NC(=O)c2ccc(C)cc2)n1 1, O=C(NC(=S)Nc1ccccc1N1CCCC1)c1ccc([N+](=O)[O-])cc1 1, COc1cccc(NC(=O)Cn2cc3c(n2)CCCCC3)c1 1, CC1CCN(C(=S)NC(=O)c2ccccc2)CC1 1, Oc1cccc(Nc2nc(NCC3CCCO3)c3ccccc3n2)c1 (stereo not given) -1, CCOP(=O)(c1ccccc1)c1nc(-c2ccccc2C)oc1N1CCCCC1 (stereo not given) -1, COc1cccc(/C=N/n2c(-c3cccs3)n[nH]c2=S)c1 1, Cc1cccc(NC(=S)NNC(=O)c2csc3c2CCCC3)c1 1, CCOC(=O)CSc1nc2c(sc(=S)n2-c2ccccc2OC)c(=O)n1Cc1ccco1 -1, O=C(Oc1c(Cl)cc(Cl)c2cccnc12)c1cccc([N+](=O)[O-])c1 1, CCc1ccc(/C=C/C(=O)C2C(=O)c3ccccc3C2=O)cc1 1, CC1(C)CC(=O)C2=C(C1)N(c1ccccc1)C(N)=C(C#N)C2c1ccsc1 (stereo not given) -1, CN(C(=O)CSC1=Nc2ccccc2C2=NC(c3ccccc3)C(=O)N12)C1CCCCC1 (stereo not given) -1, CCSc1nnc(NC(=O)NC(CC)(C(F)(F)F)C(F)(F)F)s1 1, Cc1ccc(C(=O)NNC(=S)NC(=O)c2ccc(Cl)cc2)cc1 1, CCOC(=O)Cn1c(=N)n(Cc2ccccc2F)c2ccccc21 -1, Cc1nc(SC2CCOC2=O)c2c(C)c(C)sc2n1 (stereo not given) 1, CCCc1noc2c1/C(=N\O)CC(CC(C)SCC)C2 (stereo not given) -1
